The structures appear in SMILES notation. The campaign covered roughly 69,000 compounds. About 8,600 (12%) showed an effect of 50% or more. What follows is part of a selection rich in strong results, with near analogues and random picks from the rest.

For the assay, the system named is Plasmodium berghei. In words: Screen against P. berghei liver stage (PbLuc), transformed with Luciferase, at 10uM. The settings on record: tested at 10 uM. Format: functional, HepG2.
Consider `Cc1nc(CN2CCC23CCN(C(=O)c2ccco2)CC3)cs1`, for which the INHIBITION stood at 60.2%. For the compound `Cc1ccc(-c2ccc(C3CNCCO3)nc2)cc1` (stereo unspecified), the INHIBITION is reported as 91.6%. To `Cc1occc1C(=O)N1C[C@@H](C(=O)NCc2ccco2)C[C@H]2OCC[C@H]21` belongs 32.2%; to `Cc1nc(COC[C@]23COC[C@H]2CN(Cc2ccoc2)C3)cs1`, -14%.

As to `COc1ccc2oc(C(C)NC(=O)NC3CCN(C)CC3)c(C)c2c1` (stereo unspecified), the INHIBITION amounted to 2.4%. As to `CCC(C(=O)N(C)CCC1=CCN(C)CC1)c1ccccc1` (stereo unspecified), the INHIBITION worked out at 24%. On to `Cc1cc(SCC(N)=O)nc(-c2cccc(F)c2)n1`, for which the INHIBITION was 3.58%. In the case of `CNCc1n[nH]c(=O)n1CC1CCCCC1`, the INHIBITION is given as 23.9%.

In the case of `CCN(CC)C(CNS(=O)(=O)c1ccc(C(C)=O)cc1)c1ccco1` (stereo unspecified), the INHIBITION amounted to 26.4%.

With `Cc1ccc2oc(C(=O)N3CCCC(n4nc(C)nc4C)C3)cc2n1` (stereo unspecified), the INHIBITION stood at -2.95%. With `O=c1[nH]c(-c2ccccn2)nc2c1CCN(S(=O)(=O)N1CCCC1)C2`, the INHIBITION is 7.92%. To `FC(F)(F)c1cc(C2CCCN(Cc3cccnc3)C2)n[nH]1` (stereo unspecified) belongs 35%; to `COc1cc(C(C)=O)ccc1OCC(=O)N(C)Cc1cnn(C)c1`, 40.9%. In the case of `CN1CCN(Cc2c(Cl)ccc(O)c2Cl)CC1C(=O)O` (stereo unspecified), the INHIBITION stood at -27.6%.

As for `CC(NC(=O)N1CCNC(=O)CC1)c1ccc(OC(F)F)cc1` (stereo unspecified), the INHIBITION came out at -18.3%.

Turning to `CN(C)CCN1C(=O)CCC12CCCN(C(=O)c1ccncc1F)C2` (stereo unspecified), the INHIBITION is recorded as -24.1%. As for `Cc1cn(CC(=O)N(C)Cc2cccc3ncccc23)c(=O)[nH]c1=O`, the INHIBITION is -12.8%.

As for `OCC1CCC2(CC1)CN(Cc1ccccc1F)Cc1ccccc1O2` (stereo unspecified), the INHIBITION came to 53.5%. On to `COc1ccccc1-c1ccnc2nc(N3CCCCC3)[nH]c(=O)c12`, for which the INHIBITION amounted to 23.4%.

Turning to `Nc1nc2c(c(NC(=O)Nc3cccc(Cl)c3)n1)CCCC2`, the INHIBITION was 88.8%. To `Nc1cc2c(nn1)CCN(C(=O)Cc1ccc3c(c1)CCO3)C2` belongs 5.42%; to `O=c1[nH]c2nc(NCC3CCCO3)ncc2c(=O)n1-c1ccc(F)cc1` (stereo unspecified), 88.8%; to `Cc1ccc2c(c1)[C@@H](CC(=O)N1CCOCC1)CCO2`, 14.5%.

As to `Cc1ccccc1CC(=O)N1CC[C@@](O)(CNS(C)(=O)=O)[C@H](O)C1`, the INHIBITION stood at 0.301%. For `O=S(=O)(NCC1CCN(CCN2CCOCC2)C1)c1ccccc1F` (stereo unspecified), the INHIBITION stood at 47.1%. `N#Cc1ccc(N2CCC3(CC2)CC(Oc2cccnc2)CO3)cc1` (stereo unspecified): the INHIBITION turned out to be 73.3%. With `CCN(CC1CCOC1)C(=O)c1ccn(-c2cc(C)ccc2OC)n1` (stereo unspecified), the INHIBITION amounted to 30.5%.

Turning to `Cc1nccn1-c1cncc(C2CCCN2Cc2cccnc2)n1` (stereo unspecified), the INHIBITION is -22.6%. As to `COCC(=O)NCCC(=O)N1CCN(S(=O)(=O)c2ccc(Br)cc2)CC1`, the INHIBITION was found to be 68.4%. As for `Cc1cnnn1Cc1nnn2c1CN(Cc1cccs1)CCC2`, the figure is 45.8%; as for `CCNC(=O)NC(=O)CSC(C)c1ccccc1F` (stereo unspecified), -32.3%.

For the compound `Cc1cccc(CN2C[C@@H]3OCCN(CC(=O)N(C)C)[C@@H]3C2)c1`, the INHIBITION came to 39.4%. For the compound `Cn1ccc(CN2CCC(Cc3ccccc3)CC2)cc1=O`, the INHIBITION came out at -0.219%.

Turning to `Cc1cccc(COCC2c3nnn(C)c3CCN2Cc2ccoc2)n1` (stereo unspecified), the INHIBITION is recorded as -5.08%.

As to `Cc1oncc1C(=O)NCc1ccnc(OCC(F)(F)F)c1`, the INHIBITION was -6.15%. Consider `COc1ccccc1OCC(=O)N1CCC[C@]2(C[C@@H](OC)CO2)C1`, for which the INHIBITION was found to be 54.7%. Consider `COCCN(Cc1cccc(C#N)c1)Cc1nc(C)no1`, for which the INHIBITION stood at 41.2%. As to `Cc1nc(CN2CCN(C(=O)c3ccnc(N(C)C)c3)CC2)cs1`, the INHIBITION amounted to 43.2%. In the case of `CCN(Cc1c(C)nn(CC)c1C)S(=O)(=O)c1cn(C)nc1C`, the INHIBITION is 8.49%. As to `Cn1nc(Cn2cccn2)c2c1CN(C1CCOC1)C2` (stereo unspecified), the INHIBITION was determined as -4.02%. As for `COc1cc(OC)cc(N2CCC(NC(=O)c3cccn3C)CC2)c1`, the figure is 62.5%; as for `CCCc1nc(N2CCCN(c3ccncc3)CC2)c2cnn(C)c2n1`, 39.1%; as for `O=C(c1c[nH]cn1)N1CCC(F)(F)C2(CCN(c3ccccn3)C2)C1` (stereo unspecified), 34.6%. In the case of `CN(CCc1ccccn1)Cc1nccn1Cc1ccccc1`, the INHIBITION was determined as 81.2%. To `CC[C@@H]1N(Cc2nccs2)CCC[C@]12CCC(=O)N2CCOC` belongs 16.4%; to `CC(C)N1CC2(CCCN(c3ccccn3)C2)CCC1=O` (stereo unspecified), -9.18%. As for `O=C1N(c2cccnc2)CCC12CCCN(Cc1cccnc1)C2` (stereo unspecified), the figure is -52.3%; as for `Cn1cc(C2CCCN2C(=O)CCCOc2ccccc2F)cn1` (stereo unspecified), 0.914%; as for `N#CCCN(CC(F)(F)F)C(=O)c1cc(-n2cccn2)ccn1`, -13.7%.

For `CCC(C#N)NC(=O)CCNC(=O)C(C)(C)C` (stereo unspecified), the INHIBITION was -0.991%. To `CCN1CCC(CC(=O)N(C)CC(=O)c2ccc(O)cc2)CC1` belongs 55%; to `CC(C)Nc1cc(N2CCCC3(CN(C)C(=O)O3)C2)ncn1` (stereo unspecified), 17.4%. Regarding `COc1ccc2c(c1)OCC(Cc1cncc(N)c1)C2` (stereo unspecified), the INHIBITION is on record as 61.1%. As to `COC(=O)N1CCC(CNC(=O)C2CC2)CC1`, the INHIBITION was -10.8%. `Cc1nc(CN(C)S(=O)(=O)c2ccc(F)cc2Br)no1`: the INHIBITION was found to be 18.9%. As for `CCc1nc(CN(C)Cc2nnc(-c3cccs3)o2)cs1`, the figure is 7.81%; as for `Cc1nnc2n1CCN(CCOc1cccc(C#N)c1)C2`, 44.1%.

As for `O=C(C1CCCN(CCc2ccc3c(c2)CCO3)C1)N1CCCC1` (stereo unspecified), the INHIBITION is 6.11%. `COc1cc(C)nc(N2CCN(C(=O)COC3CCCC3)CC2)n1`: the INHIBITION was 26.36%.

As for `CCOCC(O)CN1CCN(C(=O)c2cc(C)ccc2F)CC1` (stereo unspecified), the INHIBITION worked out at -59.4%. As for `O=S(=O)(C1CC1)N1CC[C@@H](OCC2CC2)[C@@H]1Cc1ccncc1`, the INHIBITION is on record as 47.5%. To `Cc1cc(N2CCN(Cc3cn(C)nc3C)CC2)cc(C2CCCN2)n1` (stereo unspecified) belongs -10%; to `CCOC(=O)c1s/c(=N\C(=O)COc2cnc(C)cc2O)[nH]c1C`, 3.52%. Take `CCc1ocnc1C(=O)N1CCCC1c1noc(C)n1` (stereo unspecified): the INHIBITION was 5.07%. `CCn1nccc1S(=O)(=O)N1CCC2(CCCN(C(C)C)C2=O)C1` (stereo unspecified): the INHIBITION was determined as 33%. On to `CC(C)NC(=O)[C@H]1C[C@@H]2[C@@H](C1)OCCN2Cc1cnn(C)c1`, for which the INHIBITION was -4.56%. Consider `COc1cccc(CN(C)C(=O)CN2CCN(CCO)CC2)c1`, for which the INHIBITION is recorded as 13.7%. Consider `CCCc1nc(N2CCN(CC)CC2)c2c(n1)c(C)nn2CC`, for which the INHIBITION was 33.5%. For `Cc1ccccc1CNCc1cc(Cl)ccc1O`, the INHIBITION came out at 15%. For `O=C(c1ccco1)N1C[C@@H]2[C@@H](C1)OCC(=O)N2Cc1cccnc1`, the INHIBITION was 35.8%. To `O=C(c1cnc(NCc2cccnc2)c(Cl)c1)N1CCCCC1` belongs 56.3%; to `O=C(NCC(O)c1ccc(F)cc1F)c1cccnc1O` (stereo unspecified), 38.3%; to `CCCS(=O)(=O)N1CCC2(CC1)CC(=O)N(Cc1cc(F)cc(F)c1)C2`, 17.1%.

Consider `Cc1cc(NCCc2cnccn2)nc(-c2ccccc2O)n1`, for which the INHIBITION is 17.5%. For `Cc1cncc(C(=O)N2CCO[C@H]3[C@H](Oc4ccccn4)CC[C@@H]32)c1`, the INHIBITION was 72.9%. As for `c1cc(CN2C[C@@H]3OCCN(CCN4CCCC4)[C@@H]3C2)cs1`, the figure is 11.3%. `CC(O)c1cn(Cc2ccc(Cl)cc2)nn1` (stereo unspecified): the INHIBITION is given as 24.7%. `COc1nn(C)cc1C(=O)N1CCC(c2nnc(C(C)C)o2)CC1`: the INHIBITION is 37.5%.

Regarding `CC1CCCN(c2ccc(C(N)=O)cc2NC(=O)CC2=CCNCC2)C1` (stereo unspecified), the INHIBITION is listed as 56.3%.

For the compound `Cc1cc(N2CCC(N(C)C(=O)c3cccs3)CC2)nc(C)n1`, the INHIBITION was found to be 22%.

For `COc1cc(F)c(NC(=O)N(C)Cc2cc(C)on2)cc1F`, the INHIBITION came out at 52.6%. On to `CCN1C[C@H]2CCN(C(=O)Nc3ccccc3C)CC[C@H]2S1(=O)=O`, for which the INHIBITION was found to be 50.6%. As for `CN(CCOc1cccc(S(C)(=O)=O)c1)c1ccccc1`, the figure is 81.1%; as for `O=C(CCc1nnc2ccccn2c1=O)NCc1cccnc1`, 37.3%; as for `COc1cc(CCC(=O)N2CCC(c3cc4ncccc4[nH]3)CC2)on1`, -26.4%. For the compound `O=C(c1cncnc1)N1C[C@@H]2CC[C@H](Oc3cccc(F)c3)[C@@H]2C1`, the INHIBITION is 5.11%. For the compound `Cc1cc(C)n(CC2CCCN2CCCS(C)(=O)=O)n1` (stereo unspecified), the INHIBITION came out at 3.5625%.

`CCCN1CCCN(S(=O)(=O)c2cnc3onc(C)c3c2)CC1`: the INHIBITION was found to be 56.7%. For the compound `O=C(Nc1cnn(CC(F)F)c1)c1cccc(-n2cnnn2)c1`, the INHIBITION came out at 20.6%. As for `COCCN1CCC(c2nc3cc(C)ccc3[nH]2)CC1`, the figure is 15.5%; as for `CC(C)Cc1cc(C(=O)N2CCC(N3CCCC3)CC2)cc(O)n1`, 24.4%; as for `CNC(=O)NC(=O)CCN1CCCC1c1nc(C2CCCCC2)co1` (stereo unspecified), -11.3%. As for `COc1ccccc1OCCNC(=O)N1CCC(n2cncn2)CC1`, the figure is 3.15%; as for `Cc1ccccc1C(=O)N1CCOC(c2ncc(CN(C)C)[nH]2)C1` (stereo unspecified), -10.4%. On to `CCCC(C)NC1CCN(c2ccc(-n3ccnc3C)cc2)CC1` (stereo unspecified), for which the INHIBITION worked out at 52.1%. On to `Cc1cc(C)nc(C2CCCN2C(=O)c2coc(C)n2)n1` (stereo unspecified), for which the INHIBITION is recorded as 20.2%. To `Cc1nnc2n1CCN(c1nn3cc(C(C)(C)C)nc3s1)C2` belongs -1.15%; to `Cc1cnn(CC2CCCN2CC(=O)N(C)Cc2ccsc2)c1` (stereo unspecified), 34.5%. For `Cc1cnn(C2CCCN(C(=O)CCc3nccs3)C2)c1` (stereo unspecified), the INHIBITION is recorded as 63.9%. With `c1ccc(Cn2cccn2)c(CN2CCC3(CCCNC3)C2)c1` (stereo unspecified), the INHIBITION is 4.87%. Regarding `Cc1cnn(CC2CN(Cc3cccc(OC(C)C)c3)CCO2)c1` (stereo unspecified), the INHIBITION was determined as 70.3%. To `Cc1nn(C)c(C)c1-c1ccnc(N2CCCN(CC(C)C)CC2)n1` belongs 24.3%. For the compound `CN(C)S(=O)(=O)c1ccc2c(c1)N(Cc1nccn1C)CCC2`, the INHIBITION is recorded as 41.4%. To `CCCc1cc(CNC(=O)C2CCOc3ccccc3C2)on1` (stereo unspecified) belongs 26.8%. To `Cc1ccc(O)c(CN2CCc3nc(-c4cccnc4)nc(O)c3C2)c1` belongs 32.8%; to `CS(=O)(=O)N1C[C@H](C(=O)Nc2cccnc2)[C@@H]2CCO[C@@H]2C1`, -7.7%.

The values above are taken from ChEMBL document CHEMBL4513216, “Probing the Open Global Health Chemical Diversity Library for Multistage-Active Starting Points for Next-Generation Antimalarials” (ACS Infect Dis, 2020).
